Measured values from ChEMBL document CHEMBL3988442, “University of Dundee, Small-Polar-MMV Screening Library” (2021).
Among all 38,000 compounds or so, about 1,200 (3.2%) showed an effect of 50% or more. The median lay at about -58%. Many of the other results were omitted from the sample, so strong results are more common in it than they were.

Each molecule was assayed on Plasmodium falciparum (assay: Calibr Malaria Delayed Death Assay SOP). Conditions: concentration 4.99e-06 (unit not given; other assays of the set use mol/L).
Assay type: functional, organism-based
Parameters: scale not given: in the data most compounds retested in dose-response had high values

Structure (SMILES)	Percent Effect [%]
Cc1nn2c(-c3cnn(C)c3)nnc2s1	-96.58
c1cc(-c2cnccn2)cc(-c2ccn(CCCN3CCCCC3)n2)c1	18.71
CCOCC1CN(C(=O)c2cnccn2)Cc2cnn(CC3CC3)c21.O=C(O)C(F)(F)F (centres undefined)	-137.9
NCC(c1ccccc1)N1CCc2sccc2C1 (centres undefined)	56.94
O=C(c1cc(Br)ccc1Cl)N1CCN(Cc2ccco2)CC1	-2.5
Cn1cnc(S(=O)(=O)N2C[C@@H]3CC[C@H](C2)N(Cc2ccccn2)C3)c1	-132.7
CC(=O)CSc1nnc2n1N=CN(c1cccc(Cl)c1)C2	-35.13
Cn1cccc1C(O)CNC(=O)COc1ccc(Cl)cc1Cl (centres undefined)	-33.74
COC[C@@H]1CCC[C@@]12CN(C(=O)C1CCOCC1)CCO2	-66.15
Cn1cc(CCNC(=O)c2cc3ccccc3nc2N2CCCC2)cn1	-91.24
COC[C@H]1CN(CC2CC2)C(=O)[C@@H]2CCN(Cc3ccoc3)CC[C@H]12.O=C(O)C(F)(F)F	-86.79
CCCc1nnsc1C(=O)NCC(O)c1ccc(SC)cc1 (centres undefined)	-63.08
Cc1ccc(CCNC(=O)CC2COCCN2S(=O)(=O)N(C)C)o1 (centres undefined)	-12.87
Cc1csc(C2CCCCN2C(=O)c2cc(C(C)C)[nH]n2)n1 (centres undefined)	75.22
C[C@@H]1CN(C2CCN(Cc3nn(C)c4cccc(Cl)c34)CC2)C[C@H](C)O1	-11.21
COC(=O)NCC(=O)NCC1(c2c(F)cccc2F)CCCC1	68.39
CC(C)c1nncn1CCNC(=O)c1ccc(Cl)cc1O	-118.9
CCc1c(C)sc2ncnc(N3CC[C@@H](N4CCC(O)CC4)[C@H](O)C3)c12	74.53
COc1ccccc1C(=O)NC(c1ccccn1)[C@H]1CC[C@H](CN)CC1 (some centres undefined)	-2.636
CCc1ccsc1C(=O)NC(C#N)CC(C)C (centres undefined)	-81.49
Cc1nn(C)cc1-c1ccnc(N2CCCN(CC(C)C)CC2)n1	-23.38
CCn1cc(Br)c(C(=O)NCc2ccccc2)n1	-62.24
CCOc1ccccc1-c1noc(CN2CCCC(O)C2)n1 (centres undefined)	-111.8
C=C(C)COc1cccc(CNCCc2c[nH]cn2)c1	26.04
CCOc1cccc(CNc2ccccc2Cl)c1O	-149

Structure (SMILES)	Percent Effect [%]
O=C(NCc1cc2n(n1)CCCNC2)c1cn2cc(Cl)ccc2n1	-49.2
CC(=O)N1CCCC(C(=O)NCCc2csc(-c3ccncc3)n2)C1 (centres undefined)	-77.87
Cc1cccc(CN2CCOCC3(CCN(C4CCOCC4)C3)C2)c1.O=C(O)C(F)(F)F.O=C(O)C(F)(F)F (centres undefined)	78
COC(=O)c1ccc(CNC(C)(C)c2ccccc2OC)o1	-1.138
CC(=O)c1ccc(NC(=O)C(NC(=O)Nc2ccccc2)C(C)C)cc1 (centres undefined)	-29.84
COc1ccc(CCC2CCCCN2)cc1OC (centres undefined)	-120.3
Cc1ccccc1C1(C(=O)NCCN2CCCC2)CCOCC1	-7.598
c1ccc(CCN2CCN(c3ccc4nncn4n3)CC2)nc1	-102.7
COCCN1CC[C@@H]2CN(Cc3cccnc3OC)C[C@@H]2C1.O=C(O)C(F)(F)F.O=C(O)C(F)(F)F	-74.35
CCn1nc(C)c2nc(C)nc(NCCc3ccccc3)c21	35.69
CN(C)CCN(Cc1ccc(Cl)cc1)C(=O)c1cnccn1	32.67
Cc1ccc(C2CCCN2CC(=O)N(CCC#N)c2ccccc2)cc1 (centres undefined)	61.31
O=S(=O)(Cc1ccccc1F)Cc1nnnn1C1CC1	-164.7
NC(=O)NCC1CCCCN1C(=O)c1cc(F)cc(F)c1 (centres undefined)	-156.9
NC(=O)CN1CC2(CCC1=O)CCN(C(=O)c1ccccc1F)CC2	-172.5
COc1ccccc1C(=O)Nc1c(F)c(C(=O)N2CCCC2)nn1C	-139.8
Cc1nn(C)c2nc(NCCCN3CCCC(C(N)=O)C3)sc12 (centres undefined)	-133.1
Cc1n[nH]cc1CNC1(c2ccc(F)cc2)CCCC1	82.35
Cl.O=C1CC2(CCNCC2)C(=O)N1Cc1ccc(F)cc1	-53.59
CC(C)Oc1cccc(CN2CCC(C(C)N3CCOCC3)CC2)c1 (centres undefined)	55.35
O=C(NCc1cccs1)[C@@H]1CC[C@@H]2[C@@H](CCN2CC2CCC2)O1.O=C(O)C(F)(F)F	20.57
CC(C)c1ccc(CN2C(=O)C3(CCNCC3)Nc3ccccc32)cc1	81.43
c1ccc(Oc2nccc3occc23)c(CN2CCCCC2)c1	71.51
CCc1ccc(OCC(O)CN2CCN(CC)CC2)cc1 (centres undefined)	-62.39
Cc1nnc([C@@]23CCO[C@@H]2CCN(Cc2cccc4ccccc24)C3)o1	-36.67

Structure (SMILES)	Percent Effect [%]
COc1cc2c(cc1CNC(=O)C(C)n1ccnc1C(C)C)OCCO2 (centres undefined)	8.922
O=C(CCCc1ccc(Cl)cc1)N1CCC(c2nnc[nH]2)CC1	-167.6
CN(C)C(=O)N1CCN(CCn2nc3ccccn3c2=O)CC1	-59.88
Cc1ccc(-c2ccc(=O)n(CC(=O)Nc3nccs3)n2)cc1	-17.67
NC(=O)C(CNC(=O)Cc1ccsc1)Cc1ccc(F)cc1 (centres undefined)	-150.5
CO[C@H]1CCN(c2ncc(F)cn2)[C@@H]2CN(Cc3ccco3)C[C@H]12.O=C(O)C(F)(F)F.O=C(O)C(F)(F)F	62.54
CSc1ccc2c(C)cc(N[C@@H](C)CO)nc2c1	13.21
c1ccc(-c2nnc([C@H]3CCN(C4CCOCC4)C3)o2)cc1	-0.6483
CN1CCO[C@@H]2CN(S(=O)(=O)c3ccccc3)CC[C@@H]2C1.O=C(O)C(F)(F)F	31.75
FC(F)(F)c1cccc(OC2CCN(Cc3c[nH]cn3)CC2)c1	48.24
CN(C)CCO[C@H]1CN(C(=O)c2ccc(C#N)cc2)[C@@H]2COC[C@H]12	-51.41
CCOC(=O)CN(C)Cc1cnc(C)s1	-144.9
CN1CCN(Cc2ccccc2CNC(=O)c2ccc(Cl)cc2F)CC1	76.33
COc1ccc(CN2C[C@@H](CN(C)CCO)[C@@H](CO)C2)cc1Cl	-13.19
CN(C)[C@H]1COC[C@@H]2CN(Cc3ccc4c(c3)OCO4)C[C@@H]21.O=C(O)C(F)(F)F.O=C(O)C(F)(F)F	25.51
NC1CCCCN(Cc2cc(-c3ccccc3OC(F)(F)F)no2)C1 (centres undefined)	70.63
CC1CCCCN1c1nc2c(c(=O)[nH]1)CCN(Cc1ccccc1F)C2 (centres undefined)	13.92
CC(=O)N1CCc2nc(-c3ccccc3)nc(NC(C)C)c2CC1	-31.72
Cc1cccc(C(C)NCC2CCS(=O)(=O)CC2)c1 (centres undefined)	7.654
Cc1nnc(NC(=O)NCc2ccc(OC3CCCC3)nc2)s1	2.114
CCCNC(=O)CCC(=O)n1nc(C)c2ccccc21	-0.03666
O=C(NCCC(O)c1ccccc1)c1ccco1 (centres undefined)	-97.01
CSCCCN1CCN(c2ccc(Cl)cn2)CC1	28.74
Cc1cnn(CCNCc2nccn2Cc2ccccc2)c1	81.96
Cc1cccc(-c2ncc(CNC(C)Cc3ncccc3C)cn2)c1 (centres undefined)	-10.25

Structure (SMILES)	Percent Effect [%]
CC(=O)N1CCCn2nc(CNS(=O)(=O)N(C)C(C)C)cc2C1	-134.1
CNC(=O)c1ccc(C(=O)N2CCCC(n3ccnc3C)C2)cn1 (centres undefined)	-171.6
Cc1nc(-c2cccc(C(=O)O)c2)cc(C2CCCN(C(C)C)C2)n1 (centres undefined)	-116.2
FC(F)(F)c1ccnc(N2C[C@H]3CCN(c4cccnc4)C[C@H]3C2)n1.O=C(O)C(F)(F)F	-4.152
Cn1cc(C(=O)CC2CCCN2C(=O)c2c[nH]c3ccccc23)cn1 (centres undefined)	4.786
CCOc1ccc(-c2c(C#N)c(N)nc3c2COCC3)cn1	-92.51
CC(C)[C@H](NC(=O)Cn1nc2c(cc1=O)CCCC2)C(=O)O	-82.81
Cn1c2ccc(F)cc2c2ncn(CCN3CCOCC3)c(=O)c21	-139.8
COCCC(=O)N1CCC2(CC1)CC(c1ccccc1)CN(C)C2 (centres undefined)	-5.324
CC(C)NC(=O)c1cc2c(s1)CCN2c1ncccn1	-26.36
CN(C)S(=O)(=O)N1CC[C@]2(O)CCN(Cc3cccc(F)c3)C[C@@H]2C1	18.33
COc1ccccc1C1(CNCc2ccc([S+](C)[O-])cc2)CC1 (centres undefined)	68.71
Cc1ccc(-c2cnc3n2CCN(C)C32CCN(CC3CC3)CC2)cc1.O=C(O)C(F)(F)F.O=C(O)C(F)(F)F.O=C(O)C(F)(F)F	38.95
CCOC(=O)N1CCC2(CCCN(C3CCOCC3)C2=O)C1 (centres undefined)	-44.33
O=C(c1ccoc1)N1CCC(Nc2cccnn2)CC1	-103.3
CCn1cc(CNC2CCN(c3cccc(Cl)c3)C2)cn1 (centres undefined)	17.81
O=C(c1cnc(C2CC2)nc1O)N1CCN(Cc2ccccc2F)CC1	-42.64
CNc1cc(C)nc(NCc2cc(C)cc3c(C)c(C)[nH]c23)n1	91.83
Cc1nn(CCNS(=O)(=O)NCc2ccccc2)c(C)c1Cl	-125.5
CC(C)(C(=O)NCC(=O)N1CCCC1)c1ccccc1F	-11.95
COc1cc(C)c(S(=O)(=O)CC(=O)N(C)C2CC2)cc1OC	-72.85
O=C(O)C(F)(F)F.O=C(O)C(F)(F)F.c1ccc(CN2CCC3(CC2)CN(c2ccccn2)CCO3)nc1	-71.36
Cc1cc(C2CCCN(CC(=O)N3CCCc4ccccc43)C2)n[nH]1 (centres undefined)	-11.77
c1ccc(-c2noc(CCCN3CCCC3Cn3cccn3)n2)cc1 (centres undefined)	29.02
